# In PubChem BioAssay:
# Where “and” joins values, the source holds several entries; their conditions need not be identical. Equal entries are not always repeated. Values without a mark were called inactive. The rule behind the calls is not given here. Positions of bridges follow the written chain, without caps; N, C: chain ends. Non-standard residues stand in square brackets, D forms with d. Residues, ends and D or L forms follow the SMILES beside them. *: point of attachment. Octanoyl(6-Me) = CCC(C)CCCCC(=O)*; Dab = NCC[CH](N)C(=O)O
# How the values were obtained:
# [1] = tested on: Aerobactin synthetase IucA (Klebsiella pneumoniae hvKP1); assay: Biochemical IucA enzyme inhibition primary screen of the Spectrum library (AID 1346200); settings: malachite green pyrophosphate, A620, at 8 µM, hits give low values;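 note: 100% = wells without compound and 0% = wells lacking enzyme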
# [2] = tested on: Aerobactin synthetase IucA (Klebsiella pneumoniae, hypervirulent); assay: IucA enzyme inhibition, biochemical, LOPAC library, absorbance readout (AID 1346212); settings: IucA enzyme assay, absorbance (OD) readout; hits give low values; concentration not given here;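 note: 100% = no compound wells and 0% = no enzyme wells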
Structure (SMILES),activity remaining [1] [%],remaining activity [2]
C=NC(C(=O)NC1C(=O)N2C1SC(C)(C)C2C(=O)O)c1ccccc1 (stereo not given),110,–
CO/N=C(/C(=O)N[C@@H]1C(=O)N2C(C(=O)O)=C(CSc3nc(=O)c(O)nn3C)CS[C@H]12)c1csc(N)n1,110,–
CCS(=O)(=O)CCn1c([N+](=O)[O-])cnc1C,124,–
COC(=O)C[C@H]1C(C)(C)C(=O)[C@@H]2CC3=C(CC[C@]4(C)C3=CC(=O)O[C@H]4c3ccoc3)C1(C)C2=O,121,–
O=C1[O][Bi][O]c2ccccc21,107,–
CCOc1ccc(C(=O)c2ccc(OC)c(O)c2O)cc1,109,–
O=C(Oc1cc(O)cc2c1C[C@@H](OC(=O)c1cc(O)c(O)c(O)c1)[C@@H](c1cc(O)c(O)c(O)c1)O2)c1cc(O)c(O)c(O)c1,122,–
C[N+](C)(C)C[C@H](O)CC(=O)[O-],100,–
c1ccc2c(c1)CN1CCCC1=N2,99.8,–
C[C@@H]1CC[C@@]23CCC4(C)[C@@](C=CC5[C@@]6(C)CCC(=O)C(C)(C)C6CC[C@]54C)(OC2=O)C3[C@H]1C (stereo not given in full),112,–
CC(COc1ccccc1)NC(C)[C@H](O)c1ccc(O)cc1 (stereo not given in full),119,–
NC(Cc1c[nH]c2ccccc12)C(=O)O (stereo not given),107,–
O=C(/C=C/c1ccc(O)c(O)c1)O[C@@H]1C[C@](O)(C(=O)O)C[C@@H](O)[C@H]1O,103,–
COc1ccc(-c2coc3c(OC)c(OC)cc(O)c3c2=O)cc1,105,–
Cc1cc(=O)[nH]c(=S)[nH]1,95.7,–
O=c1c(O)c(-c2ccccc2)oc2ccccc12,92.5,–
O=C(O)CCC(=O)c1ccc(-c2ccccc2)cc1,115,–
CCOc1ccc(Cc2nccc3cc(OCC)c(OCC)cc23)cc1OCC,109,–
NC(COCc1ccccc1)C(=O)O (stereo not given),105,–
CC(=O)OCC[N+](C)(C)C,118,–
CC(=O)Nc1ccccc1,103,–
COc1cc2c(cc1OC)C(=O)C(CC1CCN(Cc3ccccc3)CC1)C2 (stereo not given),107,–
CC1(C)S[C@@H]2[C@H](NC(=O)[C@H](N)c3ccccc3)C(=O)N2[C@H]1C(=O)O,101,–
CCN1CCN(C(=O)NC(C(=O)N[C@@H]2C(=O)N3[C@@H]2SC(C)(C)[C@@H]3C(=O)O)c2ccccc2)C(=O)C1=O (stereo not given in full),104,–

Structure (SMILES),activity remaining [1] [%],remaining activity [2]
CO[C@@H]1[C@@H](O[C@@H]2O[C@H](C)[C@@H](O[C@H]3C[C@@](C)(O)[C@H](O)[C@H](C)O3)[C@H](N(C)C)[C@H]2O)[C@@H](CC=O)C[C@@H](C)[C@@H](O[C@H]2CC[C@H](N(C)C)[C@@H](C)O2)/C=C/C=C/C[C@H](C)OC(=O)C[C@H]1O,96.2,–
CC(=O)c1c(O)cc(O)cc1O,94.3,–
C=C(C)C1CC=C(CO)CC1 (stereo not given),117,–
C[C@H]1CC2C([C@@H](O)C[C@@]3(C)C2CC[C@]3(O)C(=O)CO)[C@@]2(C)C=CC(=O)C=C12 (stereo not given in full),115,–
CC1(C)S[C@@H]2[C@H](NC(=O)[C@H](NC(=O)N3CCNC3=O)c3ccccc3)C(=O)N2C1C(=O)O (stereo not given in full),95.7,–
CN(C)CCc1c[nH]c2ccc(C[C@H]3COC(=O)N3)cc12,112,–
Oc1c(I)cc(I)c2cccnc12,102,–
O=C(O)C1=C(CSc2nnnn2CS(=O)(=O)O)CS[C@@H]2C(NC(=O)[C@H](O)c3ccccc3)C(=O)N12 (stereo not given in full),116,–
CC1Cc2ccccc2N1NC(=O)c1ccc(Cl)c(S(N)(=O)=O)c1 (stereo not given),101,–
NC1(C(=O)O)CCCC1,117,–
CCc1nc(N)nc(N)c1-c1ccc(Cl)cc1,108,–
CNCC[C@@H](Oc1ccccc1)c1ccccc1,111,–
CC1(C)CC2C1CC[C@]1(C)CCC3C(C(=O)O)CC(=O)O[C@@]32C1 (stereo not given in full),92.5,–
CC(=O)[C@H]1CCC2C3CC=C4C[C@@H](O)CC[C@]4(C)C3CC[C@@]21C (stereo not given in full),99.4,–
Cc1cc(=O)c2c(O)c(C)c(O)cc2o1,108,–
C#CCCCCCCCCCCCC(O)CC(O)COC(C)=O (stereo not given),109,–
CC(=O)N(O)CCCCCNC(=O)CCC(=O)N(O)CCCCCNC(=O)CCC(=O)N(O)CCCCCN,117,–
CCC[C@@H]1C[C@@H](C(=O)N[C@@H](C2O[C@H](SC)[C@H](O)[C@@H](O)[C@H]2O)[C@H](C)Cl)N(C)C1 (stereo not given in full),77.4,–
CC(=O)Oc1ccc2c(c1OC(C)=O)OCC1(O)Cc3c(cc(OC(C)=O)c(OC(C)=O)c3OC(C)=O)C21 (stereo not given),111,–
O=S(=O)(O)CCS,118,–
OC(CCN1CCCC1)(c1ccccc1)C1CCCCC1 (stereo not given),99.4,–
CC1=C(/C=C/C(C)=C/C=C/C(C)=C/C=C/C=C(C)/C=C/C=C(C)/C=C/C(=O)[C@]2(C)C[C@@H](O)CC2(C)C)C(C)(C)C[C@H](O)C1,108,–
CCN(CC)CCOC(=O)C(Cc1cccc2ccccc12)CC1CCCO1 (stereo not given),99.1,–
O=C1C=CC2=C3c4cc(O)c(O)cc4CC3(O)COC2=C1O (stereo not given),94.5,–

Structure (SMILES),activity remaining [1] [%],remaining activity [2]
CCC(C)CCCCC(=O)NC(CCN)C(=O)NC(C(=O)NC(CCN)C(=O)NC1CCNC(=O)C(C(C)O)NC(=O)C(CCN)NC(=O)C(CCN)NC(=O)C(CC(C)C)NC(=O)C(Cc2ccccc2)NC(=O)C(CCN)NC1=O)C(C)O (stereo not given) ({Octanoyl(6-Me)}-[Dab]T[Dab][Dab][Dab]FL[Dab][Dab]T; lactam 4-C; configuration not given here),121,–
CC[C@H]1CN2CCc3cc(OC)c(OC)cc3C2C[C@@H]1CC1NCCc2cc(OC)c(OC)cc21 (stereo not given in full),118,–
CC1CC2C3CCC4=CC(=O)C=C[C@]4(C)[C@@]3(F)[C@@H](O)C[C@]2(C)[C@@]1(O)C(=O)CO (stereo not given in full),117,–
CC(=O)Oc1ccc2c(c1C(C)C)CCC1C(C)(C)CCC[C@]21C (stereo not given in full),97.3,–
Nc1cc(C(Cl)=C(Cl)Cl)c(S(N)(=O)=O)cc1S(N)(=O)=O,104,–
CC1(C)C=Cc2c(cc3occ(-c4ccc5c(c4)OCO5)c(=O)c3c2O)O1,118,–
CN(C)CCOc1ccc(/C(=C(/CCCl)c2ccccc2)c2ccccc2)cc1,112,–
C=C(C)[C@@H]1CC[C@]2(CO)CC[C@]3(C)[C@H](CCC4[C@@]5(C)CC[C@H](O)C(C)(C)C5CC[C@]43C)C12 (stereo not given in full),93.4,–
CC(C)=CCCC1(C)C=Cc2c(O)c3c(c(CC=C(C)C)c2O1)OC12C(=CCCC1C(C)(C)O[C@@]2(C/C=C(\C)C(=O)O)C(=O)O)C3=O (stereo not given in full),116,–
COc1cc2cc3c4cc(OC)c(OC)cc4cc[n+]3c(C)c2cc1OC,95.4,–
COc1ccc2c(c1)OCC(Cc1ccc(OC)c(OC(C)=O)c1)C2=O (stereo not given),113,–
COc1cccc(/C=C/C(=O)O)c1C(C)C,122,–
CC1(C)C2C[C@@H](O)[C@]3(C)C(CC[C@@]4(C)[C@H](c5ccoc5)OC(=O)C5OC543)[C@@]2(C)C(=O)C[C@H]1O (stereo not given in full),108,–
COc1ccc2c(c1)OC[C@@H](Cc1ccc(OC)c(OC)c1)[C@@H]2O,121,–
NC(=O)N1c2ccccc2CC(=O)c2ccccc21,123,–
CC(=O)O[C@H]1CC[C@@]2(C)C(C[C@@H](OC(C)=O)[C@@]3(C)C4=CC(=O)O[C@@H](c5ccoc5)[C@]4(C)CCC23)C1(C)C (stereo not given in full),89.5,–
COc1cc2c(cc1O)[C@@H](Cc1ccc(O)cc1)[N+](C)(C)CC2,75.4,–
COc1ccc(-c2oc3ccccc3c(=O)c2O)cc1OC,109,–
O=C(/C=C/C=C/c1ccc2c(c1)OCO2)N1CCCCC1,104,–
COc1c(O)cccc1O,87.7,–
O=C(O)CCCCC1CCSS1 (stereo not given),103,–
COc1ccc(/C=C/C(=O)c2cc(O)ccc2O)cc1,87.4,–
O=c1[nH]cnc2[nH]ncc12,99.3,110%
CCCCNc1ccc(C(=O)OCCN(C)C)cc1,118,97.3%

Structure (SMILES),activity remaining [1] [%],remaining activity [2]
COc1cc2nc(N3CCN(C(=O)c4ccco4)CC3)nc(N)c2cc1OC,127,84.9%
Fc1ccc(C(c2ccc(F)cc2)N2CCN(C/C=C/c3ccccc3)CC2)cc1,117,103%
NCCCCC(=O)O,107,104%
CCCNCC(O)COc1ccccc1C(=O)CCc1ccccc1 (stereo not given),104,112%
CC(=O)Nc1nnc(S(N)(=O)=O)s1,103,113%
OCCN(CCO)c1nc(N2CCCCC2)c2nc(N(CCO)CCO)nc(N3CCCCC3)c2n1,89.5,92.9%
CN(C)CCCC1(c2ccc(F)cc2)OCc2cc(C#N)ccc21 (stereo not given),102,124%
CN1CCN(CCCN2c3ccccc3Sc3ccc(C(F)(F)F)cc32)CC1,122,93.4%
NNCCc1ccccc1,112,93.4%
C=Cc1c(C)c2cc3[nH]c(cc4nc(cc5nc(cc1[nH]2)C(C)=C5CCC(=O)O)C(CCC(=O)O)=C4C)c(C)c3C=C,97.5,107%
CCCN(CCC)CCc1cccc2c1CC(=O)N2,98.7,80.8%
CC(=O)NCCc1c[nH]c2ccc(O)cc12,113,106%
NC(=O)c1cccc(N)c1,121,113%
CCCOc1ccccc1-c1nc2n[nH]nc2c(=O)[nH]1,97.7,125%
Cc1cn[nH]c1,102,121%
CC(C(=O)O)c1cccc(C(=O)c2ccccc2)c1 (stereo not given),106,120%
NCCCCN=C(N)N,123,111%
CCN(CC)CCCC(C)Nc1c2ccc(Cl)cc2nc2ccc(OC)cc12 (stereo not given),93.4,115%
Cc1ccccc1N1C(=O)c2cc(S(N)(=O)=O)c(Cl)cc2NC1C (stereo not given),95.7,122% and 125%
CCCCOc1cc(CC2CNC(=O)N2)ccc1OC (stereo not given),115,110%
NS(=O)(=O)c1cc2c(cc1Cl)NC(C1CC3C=CC1C3)NS2(=O)=O (stereo not given),122,95.7%
Cn1cnc([N+](=O)[O-])c1Sc1ncnc2nc[nH]c12,113,121%
CS(=O)(=O)Nc1ccc([N+](=O)[O-])cc1Oc1ccccc1,113,117%
CN(C)c1nc(N(C)C)nc(N(C)C)n1,118,120%

Structure (SMILES),activity remaining [1] [%],remaining activity [2]
COc1cc(Cc2cnc(N)nc2N)cc(OC)c1OC,93.2,76.5%
N[C@@H](Cc1ccc(O)c(O)c1)C(=O)O,115,97%
CN1CCN(C2=Nc3cc(Cl)ccc3Nc3ccccc32)CC1,120,127%
Clc1ccc(C(c2ccccc2Cl)C(Cl)Cl)cc1 (stereo not given),92.7,111%
Nc1ncnc2c1ncn2[C@@H]1O[C@H](CO)[C@@H](O)[C@H]1O,113,110%
Clc1ccc2c(c1)C(N1CCNCC1)=Nc1ccccc1O2,109,126%
Cc1cc(C(C)(C)C)cc(C)c1CC1=NCCN1,126,115%
CCN(CC)CCNC(=O)c1cc(Cl)c(N)cc1OC,88.1,101%
CCCCC1C(=O)N(c2ccccc2)N(c2ccccc2)C1=O,117,102%
O=C(O)CCc1nc(-c2ccccc2)c(-c2ccccc2)o1,111,116%
Cn1c(=O)c2[nH]c(C3CCCC3)nc2n(C)c1=O,97.7,70.6%
CN(C)CCN(Cc1cccs1)c1ccccn1,120,93%
O=c1[nH]cc(F)c(=O)[nH]1,96.1,98.4%
CC(C)NCC(O)c1cc(O)cc(O)c1 (stereo not given),126,118%
CCO/C([O-])=N/c1c[n+](N2CCOCC2)no1,99.6,128%
O=C(c1ccc(OCCN2CCCCC2)cc1)c1c(-c2ccc(O)cc2)sc2cc(O)ccc12,105,92%
O=C(O)c1cc2cc(F)ccc2[nH]1,106,86.3%
NS(=O)(=O)c1cc(C(=O)O)c(NCc2ccco2)cc1Cl,105,97.8%
NC12CC3CC(CC(C3)C1)C2,107,119%
CC(C)(C)NCC(O)c1cc(O)cc(O)c1 (stereo not given),109,109%
c1ccc2c(c1)CCCC2C1=NCCN1 (stereo not given),110,102%
NC(N)=NC(=O)c1nc(Cl)c(N)nc1N,118,105%
CN(C)CCOC(=O)COc1ccc(Cl)cc1,124,112%
Oc1ccc(O)cc1,121,105%
